Experimental data taken from PubChem BioAssay.
For some assays here: Measured potencies and affinities stand elsewhere. Calls of active or inactive are those of the source.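 Rule for the calls, unless noted: active = primary screen activator hit with a dose response curve and TRPC4 channel activation at any tested dose; inactive = no activation, no dose response, or not a primary hit.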

How the values were obtained:
[1] = system: TRPC4 beta (transient receptor potential cation channel C4), mouse; experiment: activators of mouse TRPC4 channel, confirmation, cell-based, Fluo4 calcium, HEK293 TRPC4beta/mu-opioid, duplicates, 10 µM (AID 2426;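 active = fluorescence ratio normalized to control raised more than 50% in primary screen plus both repeat runs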); conditions: Fluo4 calcium fluorescence, at 10 µM; hits give high values
[2] = system: transient receptor potential cation channel C4 beta (TRPC4), mouse; experiment: activators of mouse TRPC4 channel, confirmation, cell-based, second round, Fluo4, HEK293 TRPC4beta/mu-opioid, 1 µM (AID 2461;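 active = primary screen active and over 50% activation in each of two duplicate runs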); conditions: Fluo4 calcium fluorescence, at 1 µM; hits give high values
[3] = system: TRPC4 (transient receptor potential cation channel C4 beta), mouse; experiment: positive allosteric modulators of mouse TRPC4, confirmation, cell-based, second round, Fluo-4, HEK293 TRPC4beta/mu-opioid, 1 µM (AID 2554;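 active = primary screen hit whose fluorescence ratio, in both repeats, exceeds the weak agonist control mean by 3 SD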); conditions: DAMGO EC20, Fluo-4 calcium flux, at 1 µM; hits give high values
[4] = system: TRPC4 beta (transient receptor potential cation channel C4), mouse; experiment: positive allosteric modulators of mouse TRPC4, confirmation, cell-based, Fluo-4, HEK293 TRPC4beta/mu-opioid (AID 2555;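 active = primary screen hit whose calcium fluorescence ratio, in both repeats, exceeds the weak agonist control mean by 3 SD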); conditions: DAMGO EC20, Fluo-4 calcium flux, at 10 µM; hits give high values
[5] = biological target: Short transient receptor potential channel 4 (Mus musculus) (UniProt Q9QUQ5); experiment: inhibitors of mouse TRPC4 channel, confirmation, cell-based, Fluo4, HEK293 TRPC4beta/mu-opioid (AID 2636;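 active = calcium signal cut by more than 3 SD below the full-agonist control yet still positive, in both repeats and the earlier primary screen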); conditions: DAMGO, Fluo4 calcium flux, at 10 µM; hits give high values
[6] = biological target: Short transient receptor potential channel 4 (Mus musculus) (UniProt Q9QUQ5); experiment: inhibitors of mouse TRPC4 channel, confirmation, cell-based, second round, Fluo4, HEK293 TRPC4beta/mu-opioid, 1 µM (AID 2637;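 active = calcium signal ratio cut to more than 3 SD under the fully stimulated control mean yet still positive, in both repeats and the primary screen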;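 for inhibition: percent of integrated ratio relative to wells lacking test compound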); conditions: Fluo4 calcium flux, DAMGO, at 1 µM; hits give high values
[7] = biological target: Short transient receptor potential channel 4 (Mus musculus) (UniProt Q9QUQ5); experiment: mouse TRPC4 channel activators, dose response, cell-based, HEK293 TRPC4/mu-opioid, Fluo-4 calcium (AID 434937)
[8] = biological target: Short transient receptor potential channel 4 (Mus musculus) (UniProt Q9QUQ5); experiment: TRPC4 positive allosteric modulators, dose response, cell-based, HEK293 TRPC4/mu-opioid, Fluo-4 calcium, EC20 DAMGO (AID 434941;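 active = earlier screen potentiator hit that boosts the TRPC4 ion channel at some dose, with a dose response; inactive = no potentiation, no dose response, or not a prior hit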;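 note: calcium entry triggered by an EC20 dose of DAMGO at the co-expressed mu-opioid receptor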)
[9] = biological target: Short transient receptor potential channel 6 (Mus musculus) (UniProt Q61143); experiment: inhibition of mouse TRPC6 channel, confirmation, selectivity assay for TRPC4 inhibitor project, cell-based, HEK293, membrane potential dye, duplicate (AID 434948;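 active = active in primary screen and both duplicates, each dropping signal beyond three positive-control SD with fluorescence still positive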); conditions: HEK293 TRPC6, membrane potential dye fluorescence, at 10 µM, stimulated with maximal-effect acetylcholine; hits give high values
[10] = biological target: Short transient receptor potential channel 6 (Mus musculus) (UniProt Q61143); experiment: activation of mouse TRPC6 channel, confirmation, selectivity assay for TRPC4 activator project, cell-based, HEK293, membrane potential dye, duplicate (AID 434950;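 active = membrane potential signal rise above negative control mean plus 3 SD in both duplicates, also active in the earlier TRPC4 screen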); conditions: HEK293 TRPC6, membrane potential fluorescence, at 10 µM; hits give high values
[11] = biological target: Short transient receptor potential channel 6 (Mus musculus) (UniProt Q61143); experiment: TRPC6 potentiation by TRPC4 potentiator hits, confirmation, selectivity assay for TRPC4 potentiator project, HEK293 cells, membrane potential dye, duplicate (AID 434952;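 active = compound raising the membrane signal above positive-control mean plus 3 SD in both repeats, and a primary screen hit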); conditions: HEK293 TRPC6, membrane potential dye fluorescence, at 10 µM, maximal acetylcholine added after compound; hits give high values
[12] = biological target: Short transient receptor potential channel 4 (Mus musculus) (UniProt Q9QUQ5); experiment: calcium flux activators in TRPC4/5HT1a cells, counter-screen for TRPC4 activator project, cell-based, second counter screen, HEK293 TRPC4/5HT1a, Fluo-4 (AID 434977;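 active = calcium signal rise above buffer-control mean plus 5 SD in both duplicates, and also a hit in the primary screen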); conditions: Fluo-4 calcium flux, at 10 µM; hits give high values
[13] = calcium flux inhibitors in TRPC4/5HT1a cells, confirmation, counter-screen for TRPC4 inhibitor project, cell-based, second counter screen, HEK293 TRPC4/5HT1a, Fluo-4 (AID 434978;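 active = primary screen active whose calcium signal fell more than 3 SD beyond the full-serotonin control mean in both duplicate plates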;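 for outcome: serotonin given first at submaximal then at maximal dose after compound preincubation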); conditions: Fluo-4 calcium flux, at 10 µM, serotonin added to trigger calcium flux; hits give high values
[14] = system: TRPC4 (mouse), co-expressed with 5HT1a in HEK293; experiment: calcium flux potentiators in TRPC4/5HT1a cells, confirmation, counter-screen for TRPC4 potentiator project, cell-based, second counter screen, HEK293 TRPC4/5HT1a, Fluo-4 (AID 434979;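 active = signal rise over 3 SD above mean of control wells given weak agonist, in both repeats and first screen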); conditions: Fluo-4 calcium flux, at 10 µM, serotonin added at its EC20 dose; hits give high values
[15] = calcium flux activation in mu-opioid HEK293 cells, confirmation, counter-screen for TRPC4 activator project, cell-based, HEK293 mu-opioid receptor line (AID 449723;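 active = hit in primary screen, with calcium signal over 5 SD above buffer well mean in both duplicates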;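 note: counter screen cells carry the mu-opioid receptor alone and lack TRPC4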); conditions: Fluo-4 calcium fluorescence, at 10 µM; hits give high values
[16] = calcium flux enhancement in mu-opioid HEK293 cells, confirmation, counter-screen for TRPC4 allosteric potentiator project, cell-based, HEK293 mu-opioid receptor line (AID 449724;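 active = calcium signal rise more than 3 SD above the low-dose agonist control mean, in both duplicate plates and the primary screen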); conditions: Fluo-4 calcium flux, at 10 µM, compound added before EC20 DAMGO stimulus; hits give high values
[17] = thallium flux activation in parental CHO cells, counter-screen for KCNQ1 potentiator project (AID 493006;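 active = duplicate-averaged activation above buffer control mean plus 5 SD of those controls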;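 for activation: fluorescence ratio of max minus min over baseline after K+ and Tl+ depolarization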); conditions: parental CHO-K1 cells, FluxOR thallium flux, at 10 µM; hits give high values
[18] = biological target: Potassium voltage-gated channel subfamily KQT member 1 (Homo sapiens) (UniProt P51787); experiment: KCNQ1 potassium channel potentiators, confirmation, FluxOR thallium flux, CHO cells, duplicates (AID 493007;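 active = potentiation averaged over duplicate wells exceeding buffer-only control mean by more than 3 SD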;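 for outcome: cells depolarized by a potassium plus thallium sulfate stimulus after compound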;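 for potentiation: 0% = buffer-only wells and 100% = R-L3 activator control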); conditions: KCNQ1 cell line, FluxOR thallium flux fluorescence, at 10 µM; hits give high values, % of reference activator effect, buffer zero
[19] = biological target: Potassium voltage-gated channel subfamily KQT member 2 (Rattus norvegicus) (UniProt O88943); experiment: rat KCNQ2 channel potentiation, selectivity assay for KCNQ1 potentiator project, KCNQ2-CHO-K1 cells (AID 493009;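 active = mean duplicate potentiation above the buffer control mean plus 5 SD of buffer wells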;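 note: assay conditions were tuned for KCNQ1 rather than KCNQ2 modulators; signal is max minus min fluorescence divided by baseline after thallium stimulus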); conditions: FluxOR thallium flux fluorescence, at 10 µM; hits give high values, scaled: buffer 0, activator control 100
[20] = biological target: Potassium voltage-gated channel subfamily KQT member 1 (Homo sapiens) (UniProt P51787); experiment: KCNQ1 channel current potentiators, confirmation, orthogonal assay for KCNQ1 potentiator project, IonWorks patch clamp, KCNQ1-CHO cells (AID 493184;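 active = current rise at least 3 SD above the untreated control mean in each of two repeat wells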); conditions: automated patch clamp current, at 10 µM; hits give high values

Sequence of Short transient receptor potential channel 6 (Mus musculus) (Q61143 whole entry, looked up): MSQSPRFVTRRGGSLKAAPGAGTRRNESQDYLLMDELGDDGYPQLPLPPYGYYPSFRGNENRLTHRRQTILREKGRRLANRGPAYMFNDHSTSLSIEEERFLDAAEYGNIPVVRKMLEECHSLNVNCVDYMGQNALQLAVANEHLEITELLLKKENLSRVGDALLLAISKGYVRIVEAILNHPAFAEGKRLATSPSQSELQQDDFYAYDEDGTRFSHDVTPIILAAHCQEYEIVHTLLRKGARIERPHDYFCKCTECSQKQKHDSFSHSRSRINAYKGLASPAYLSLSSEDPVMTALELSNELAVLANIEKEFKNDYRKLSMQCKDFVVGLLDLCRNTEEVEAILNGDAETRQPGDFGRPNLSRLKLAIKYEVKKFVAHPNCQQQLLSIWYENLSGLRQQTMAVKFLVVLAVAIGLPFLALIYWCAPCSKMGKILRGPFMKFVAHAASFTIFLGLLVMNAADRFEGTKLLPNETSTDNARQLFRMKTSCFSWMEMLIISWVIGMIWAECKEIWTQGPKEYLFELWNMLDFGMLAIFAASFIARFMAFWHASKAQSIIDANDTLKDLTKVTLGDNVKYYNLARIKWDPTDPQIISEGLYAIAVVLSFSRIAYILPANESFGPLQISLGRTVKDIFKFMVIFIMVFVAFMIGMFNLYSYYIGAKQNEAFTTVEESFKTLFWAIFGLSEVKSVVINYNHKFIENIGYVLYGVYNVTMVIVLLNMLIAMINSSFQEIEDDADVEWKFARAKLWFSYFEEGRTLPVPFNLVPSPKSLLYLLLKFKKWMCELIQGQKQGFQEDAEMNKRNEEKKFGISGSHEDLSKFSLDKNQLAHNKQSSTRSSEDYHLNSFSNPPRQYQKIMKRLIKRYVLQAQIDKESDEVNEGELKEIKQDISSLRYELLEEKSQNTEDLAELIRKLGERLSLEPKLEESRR
Sequence of Short transient receptor potential channel 4 (Mus musculus) (Q9QUQ5 whole entry, looked up): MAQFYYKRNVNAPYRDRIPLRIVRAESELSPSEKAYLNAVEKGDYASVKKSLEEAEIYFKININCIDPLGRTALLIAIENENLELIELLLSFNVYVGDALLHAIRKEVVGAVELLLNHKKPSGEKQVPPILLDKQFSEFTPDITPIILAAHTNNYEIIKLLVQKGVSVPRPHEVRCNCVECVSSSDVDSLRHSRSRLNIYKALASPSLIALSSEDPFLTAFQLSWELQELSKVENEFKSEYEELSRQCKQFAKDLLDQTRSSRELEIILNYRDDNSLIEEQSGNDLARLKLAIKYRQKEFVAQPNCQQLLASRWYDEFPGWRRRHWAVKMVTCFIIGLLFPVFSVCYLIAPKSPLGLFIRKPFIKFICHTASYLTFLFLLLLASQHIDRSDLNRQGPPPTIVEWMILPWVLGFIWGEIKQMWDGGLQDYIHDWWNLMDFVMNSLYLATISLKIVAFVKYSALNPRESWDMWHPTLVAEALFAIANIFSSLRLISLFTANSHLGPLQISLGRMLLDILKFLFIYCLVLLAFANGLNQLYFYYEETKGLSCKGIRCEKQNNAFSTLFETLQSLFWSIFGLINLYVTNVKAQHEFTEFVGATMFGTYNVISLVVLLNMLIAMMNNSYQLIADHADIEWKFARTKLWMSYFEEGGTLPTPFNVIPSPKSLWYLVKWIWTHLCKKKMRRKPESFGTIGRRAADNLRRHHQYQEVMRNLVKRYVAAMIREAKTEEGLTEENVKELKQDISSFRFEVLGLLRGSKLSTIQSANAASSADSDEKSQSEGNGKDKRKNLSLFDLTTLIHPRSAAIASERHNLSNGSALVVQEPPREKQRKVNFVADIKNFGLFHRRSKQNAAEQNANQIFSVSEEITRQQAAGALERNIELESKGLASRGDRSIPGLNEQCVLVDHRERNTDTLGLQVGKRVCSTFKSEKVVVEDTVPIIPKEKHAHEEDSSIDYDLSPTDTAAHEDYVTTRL
Sequence of Potassium voltage-gated channel subfamily KQT member 1 (Homo sapiens) (P51787 whole entry, looked up): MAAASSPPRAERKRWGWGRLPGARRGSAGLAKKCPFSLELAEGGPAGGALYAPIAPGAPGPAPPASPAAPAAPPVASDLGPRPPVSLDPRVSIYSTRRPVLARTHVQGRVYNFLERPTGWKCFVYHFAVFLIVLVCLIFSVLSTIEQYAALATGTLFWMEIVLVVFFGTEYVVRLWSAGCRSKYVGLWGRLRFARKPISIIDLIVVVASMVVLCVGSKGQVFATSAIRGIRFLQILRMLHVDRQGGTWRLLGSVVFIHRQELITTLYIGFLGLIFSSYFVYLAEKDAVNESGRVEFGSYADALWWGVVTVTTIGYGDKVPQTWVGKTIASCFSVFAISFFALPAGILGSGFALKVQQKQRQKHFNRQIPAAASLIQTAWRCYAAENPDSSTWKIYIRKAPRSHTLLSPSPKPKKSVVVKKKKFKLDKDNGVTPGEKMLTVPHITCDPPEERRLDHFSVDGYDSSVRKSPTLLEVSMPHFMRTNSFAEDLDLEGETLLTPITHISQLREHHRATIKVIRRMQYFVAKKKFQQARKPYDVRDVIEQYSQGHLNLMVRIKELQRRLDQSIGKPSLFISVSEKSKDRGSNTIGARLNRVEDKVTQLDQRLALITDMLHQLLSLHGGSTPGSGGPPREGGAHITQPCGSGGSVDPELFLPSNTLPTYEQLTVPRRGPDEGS
Sequence of Potassium voltage-gated channel subfamily KQT member 2 (Rattus norvegicus) (O88943 whole entry, looked up): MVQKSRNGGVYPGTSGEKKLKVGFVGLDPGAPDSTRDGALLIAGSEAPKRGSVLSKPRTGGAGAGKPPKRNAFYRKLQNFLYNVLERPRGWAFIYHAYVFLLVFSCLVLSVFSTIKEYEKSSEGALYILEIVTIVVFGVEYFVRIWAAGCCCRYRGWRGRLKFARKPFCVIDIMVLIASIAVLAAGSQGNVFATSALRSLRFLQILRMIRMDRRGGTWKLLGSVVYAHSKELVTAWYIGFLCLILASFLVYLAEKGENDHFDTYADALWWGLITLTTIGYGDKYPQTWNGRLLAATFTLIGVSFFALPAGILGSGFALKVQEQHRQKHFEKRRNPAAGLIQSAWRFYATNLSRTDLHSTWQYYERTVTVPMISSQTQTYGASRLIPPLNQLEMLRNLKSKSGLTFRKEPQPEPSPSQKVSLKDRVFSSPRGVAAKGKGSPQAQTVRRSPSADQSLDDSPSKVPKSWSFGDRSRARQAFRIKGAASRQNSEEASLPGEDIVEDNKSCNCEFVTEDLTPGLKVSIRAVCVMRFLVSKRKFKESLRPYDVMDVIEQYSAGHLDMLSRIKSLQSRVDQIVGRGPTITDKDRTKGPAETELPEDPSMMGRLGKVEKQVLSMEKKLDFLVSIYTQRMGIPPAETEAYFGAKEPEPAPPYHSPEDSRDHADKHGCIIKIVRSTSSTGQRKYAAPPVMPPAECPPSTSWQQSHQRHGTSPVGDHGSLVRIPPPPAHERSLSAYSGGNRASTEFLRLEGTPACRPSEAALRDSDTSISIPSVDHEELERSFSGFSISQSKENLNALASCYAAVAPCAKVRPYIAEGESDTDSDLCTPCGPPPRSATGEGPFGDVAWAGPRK

S=c1[nH]nc(-c2cc3c(s2)-c2ccccc2CC3)o1
inactive: outcome [1] | outcome [2] | outcome [3] | outcome [4] | outcome [6] | outcome [7] | outcome [8] | outcome [9] | outcome [10] | outcome [11] | outcome [12] | outcome [14] | outcome [15] | outcome [16] | outcome [20]
active: inhibition [5] 97% | inhibition [13] 32.1% | activation [17] 810% | potentiation [18] 241% | potentiation [19] 809%

Cc1cc(C)cc(N/C(N)=N/c2nc(C)cc(C)n2)c1
active: inhibition [5] 100% | inhibition [13] 30.2%
inactive: outcome [1] | outcome [2] | outcome [3] | outcome [4] | outcome [6] | outcome [7] | outcome [8] | outcome [9] | outcome [10] | outcome [11] | outcome [12] | outcome [14] | outcome [15] | outcome [16] | outcome [17] | outcome [18] | outcome [19] | outcome [20]

O=C(Nc1cccc(Cl)c1)c1cnn2cccnc12
inactive: outcome [1] | outcome [2] | outcome [5] | outcome [6] | outcome [7] | outcome [9] | outcome [10] | outcome [11] | outcome [12] | outcome [13] | outcome [15] | outcome [16]
active: potentiation [3] 16% | potentiation [4] 14% | potentiation [14] 43%

Cc1cccc(Cc2c(C)nc3c(C(=O)NCc4ccco4)cnn3c2C)c1
inactive: outcome [1] | outcome [2] | outcome [3] | outcome [4] | outcome [5] | outcome [6] | outcome [7] | outcome [9] | outcome [10] | outcome [11] | outcome [12] | outcome [13] | outcome [15] | outcome [16]
active: potentiation [14] 58.9%

CCCCOc1ccc(CSCCN=C(N)N)cc1
inactive: outcome [1] | outcome [2] | outcome [3] | outcome [4] | outcome [7] | outcome [8] | outcome [9] | outcome [10] | outcome [11] | outcome [12] | outcome [14] | outcome [15] | outcome [16]
active: inhibition [5] 88% | inhibition [6] 42% | inhibition [13] 40.1%

CN(C)CCOc1cc(Cl)cc(Cl)c1
active: potentiation [14] 10.7%
inactive: outcome [1] | outcome [2] | outcome [3] | outcome [4] | outcome [5] | outcome [6] | outcome [7] | outcome [9] | outcome [10] | outcome [11] | outcome [12] | outcome [13] | outcome [15] | outcome [16]

Cc1cc(-c2ccc(C)c(S(=O)(=O)N3CCN(c4ccccn4)CC3)c2)on1
inactive: outcome [1] | outcome [2] | outcome [3] | outcome [5] | outcome [6] | outcome [7] | outcome [9] | outcome [10] | outcome [11] | outcome [12] | outcome [13] | outcome [15] | outcome [16]
active: potentiation [4] 18% | potentiation [14] 16.4%
